# Test results from PubChem BioAssay.
# Values joined by “and” are separate entries in the source; they are usually repeats but may differ in a detail not shown here. Equal entries are not always repeated. The list shows a part of the results. Active and inactive are the calls of the source.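 The calls were made as follows, unless noted: active = GFP response above 150% of the DMSO level; inconclusive = fewer than 70 events counted for a yeast strain; inactive = the rest.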
# What was measured:
# [1] = yeast AGP1-GFP fluorescence change, single-dose – cell-based, flow cytometry, S. cerevisiae, cherry picks, confirmation (AID 2273);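 also: median GFP channel fluorescence over the whole cell population gate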; conditions: S. cerevisiae AGP1-GFP strain, 3 h, at 10 µM
# [2] = biological target: Regulator of G-protein signaling 16 (Homo sapiens) (UniProt O15492); assay: small molecules altering RGS protein interactions with GNAO1 – biochemical, multiplexed beads, flow cytometry, RGS4/7/8/16/19, primary screen (AID 1504); conditions: multiplexed bead flow cytometry, measured here: RGS16 interaction, at 10 µM;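 also: fluorescently labeled Galpha-o bound to GDP with aluminium fluoride binding biotinylated RGS beads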
# [3] = biological target: Regulator of G-protein signaling 19 (Homo sapiens) (UniProt P49795); assay: as above; conditions: multiplexed bead flow cytometry, measured here: RGS19 interaction, at 10 µM
# [4] = biological target: Regulator of G-protein signaling 7 (Homo sapiens) (UniProt P49802); assay: as above; conditions: multiplexed bead flow cytometry, measured here: RGS7 interaction, at 10 µM
# [5] = biological target: Regulator of G-protein signaling 8 (Homo sapiens) (UniProt P57771); assay: as above; conditions: multiplexed bead flow cytometry, measured here: RGS8 interaction, at 10 µM
# [6] = interference with biotin-avidin bead interaction – biochemical, flow cytometry, bead-based, counter-screen for RGS protein interaction modulators (AID 1783;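 active = inhibition above 50%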;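 also: median green fluorescence of gated singlet beads compared with DMSO control wells; 0% = DMSO wells and 100% = complete loss of bead fluorescence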); conditions: streptavidin beads, fluorescein-biotin binding; at 10 µM, stronger effect = higher value
# [7] = biological target: Guanine nucleotide-binding protein G(o) subunit alpha (Homo sapiens) (UniProt P09471); assay: retest of RGS8-Galphao interaction hits – biochemical, multiplexed bead flow cytometry, single concentration, confirmation (AID 1836; in the data active = binding response below about 72% or above about 130%; inactive = in between;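 also: Galphao activated as GDP AlF4 complex before binding bead RGS8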); conditions: bead-based flow cytometry RGS8-Galphao binding, fluorescence; at 10 µM; actives lie on both sides
# Sequence of Guanine nucleotide-binding protein G(o) subunit alpha (Homo sapiens) (P09471 whole entry, looked up): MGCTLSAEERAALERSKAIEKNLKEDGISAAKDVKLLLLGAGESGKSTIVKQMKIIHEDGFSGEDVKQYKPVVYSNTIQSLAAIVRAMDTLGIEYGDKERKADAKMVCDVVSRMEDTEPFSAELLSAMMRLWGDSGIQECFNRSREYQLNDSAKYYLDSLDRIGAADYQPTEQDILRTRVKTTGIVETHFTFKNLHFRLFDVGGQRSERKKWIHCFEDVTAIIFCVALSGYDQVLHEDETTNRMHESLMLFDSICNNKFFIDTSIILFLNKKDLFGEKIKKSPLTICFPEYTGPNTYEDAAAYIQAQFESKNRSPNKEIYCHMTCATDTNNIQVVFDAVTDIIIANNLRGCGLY
# [8] = biological target: Guanine nucleotide-binding protein G(o) subunit alpha (Homo sapiens) (UniProt P09471); assay: retest of RGS7-Galphao interaction hits – biochemical, multiplexed bead flow cytometry, single concentration, confirmation (AID 1837; in the data active = response below about 75% or above about 130%; inactive = in between;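 also: fluorescent Galphao activated with GDP and aluminum fluoride binding bead-coupled RGS7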); conditions: bead-based flow cytometry RGS7-Galphao binding; at 10 µM; actives lie on both sides
# [9] = biological target: Regulator of G-protein signaling 16 (Homo sapiens) + Guanine nucleotide-binding protein G(o) subunit alpha (Homo sapiens) (UniProt O15492+P09471); assay: RGS16 and Galphao interaction regulators – biochemical, single concentration, multiplexed bead flow cytometry, confirmation (AID 1838; in the data active = response below about 74% or above about 130%; inactive = in between;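 also: Galphao activated as the GDP aluminium fluoride complex binding bead-coupled RGS16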); conditions: bead-based flow cytometry, at 10 µM, actives lie on both sides
# Sequence of Regulator of G-protein signaling 16 (Homo sapiens) + Guanine nucleotide-binding protein G(o) subunit alpha (Homo sapiens) (O15492 whole entry, looked up): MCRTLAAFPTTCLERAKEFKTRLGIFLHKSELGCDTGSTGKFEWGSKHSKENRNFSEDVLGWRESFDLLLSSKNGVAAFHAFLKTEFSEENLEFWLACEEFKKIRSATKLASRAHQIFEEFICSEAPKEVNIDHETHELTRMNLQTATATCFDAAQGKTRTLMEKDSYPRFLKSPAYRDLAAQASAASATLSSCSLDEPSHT
# Sequence of Regulator of G-protein signaling 16 (Homo sapiens) + Guanine nucleotide-binding protein G(o) subunit alpha (Homo sapiens) (P09471 whole entry, looked up): as the sequence (P09471 whole entry, looked up) above
# [10] = biological target: Guanine nucleotide-binding protein G(o) subunit alpha (Homo sapiens) (UniProt P09471); assay: RGS4 and Galphao interaction regulators – biochemical, single concentration, multiplexed bead flow cytometry, confirmation (AID 1840; in the data active = binding response below about 74% or above about 130%; inactive = in between); conditions: at 10 µM, actives lie on both sides
# [11] = biological target: Guanine nucleotide-binding protein G(o) subunit alpha (Homo sapiens) + Regulator of G-protein signaling 19 (Homo sapiens) (UniProt P09471+P49795); assay: RGS19 interaction with Gαo, hit retest – biochemical, single point, multiplexed bead flow cytometry, confirmation (AID 1841; in the data active = response below about 50% or above about 160%; inactive = in between;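 also: 100% = no compound control and 0% = blank background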); conditions: bead-based flow cytometry RGS19-Galphao binding; at 10 µM; actives lie on both sides
# Sequence of Guanine nucleotide-binding protein G(o) subunit alpha (Homo sapiens) + Regulator of G-protein signaling 19 (Homo sapiens) (P09471 whole entry, looked up): as above
# Sequence of Guanine nucleotide-binding protein G(o) subunit alpha (Homo sapiens) + Regulator of G-protein signaling 19 (Homo sapiens) (P49795 whole entry, looked up): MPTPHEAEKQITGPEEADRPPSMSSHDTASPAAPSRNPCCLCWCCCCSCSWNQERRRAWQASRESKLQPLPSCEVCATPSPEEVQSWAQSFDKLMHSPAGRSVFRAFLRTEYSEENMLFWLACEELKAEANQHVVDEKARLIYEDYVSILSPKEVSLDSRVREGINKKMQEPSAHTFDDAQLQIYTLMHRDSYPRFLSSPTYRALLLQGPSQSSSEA
compound,measurement,setting,value
COc1ccc(C2=CC(=O)C=CC2=O)cc1,"GFP response, % of DMSO",[1],100% (inactive)
NC(=O)CSc1c[nH]c2ccccc12,RGS16–Galpha-o binding response,[2],19.6%
same,RGS19–Galpha-o binding response,[3],-48.5%
same,RGS7–Galpha-o binding response,[4],25.2%
same,RGS8–Galpha-o binding response,[5],27.5%
same,inhibition,[6],-1.7% (inactive)
same,binding response (% of control),[7],104% (inactive)
same,response (percent of control binding),[8],102% (inactive)
same,response (% of control binding),[9],110% (inactive)
same,binding response (% of control),[10],106% (inactive)
same,response (percent of control binding),[11],103% (inactive)
O=C(O)CCNC(=O)c1ccccc1,"GFP response, % of DMSO",[1],104% (inactive)
CC(NCCc1ccc(O)cc1)C(O)c1ccc(O)cc1 (stereo not given),"GFP response, % of DMSO",[1],101% (inactive)
CN(C)CCCN1c2ccccc2Sc2ccc(Cl)cc21,"GFP response, % of DMSO",[1],94.3% (inactive)
COc1ccccc1CCNC(=O)CSc1nnc2ccc(-c3cccnc3)nn12,inhibition,[6],-0.7% (inactive)
same,binding response (% of control),[7],100% (inactive)
same,response (percent of control binding),[8],103% (inactive)
same,response (% of control binding),[9],101% (inactive)
same,binding response (% of control),[10],101% (inactive)
same,response (percent of control binding),[11],107% (inactive)
O=c1cc(-c2ccccc2)oc2cc(OCc3ccccc3)cc(O)c12,"GFP response, % of DMSO",[1],98.9% (inactive)
COc1cccc(/C=C/C(=O)c2c(O)cc(C)oc2=O)c1O,"GFP response, % of DMSO",[1],94.1% (inactive)
O=[N+]([O-])c1ccc(O)c2ncccc12,"GFP response, % of DMSO",[1],128% (inactive)
C[C@H]1C[C@@H]2[C@H]([C@@H](O)C[C@@]3(C)[C@H]2CC[C@]3(O)C(=O)CO)[C@@]2(C)C=CC(=O)C=C12,"GFP response, % of DMSO",[1],96% (inactive)
OC(CCN1CCCCC1)(c1ccccc1)c1ccccc1,"GFP response, % of DMSO",[1],96.3% (inactive)
C[C@]12CCC(=O)C=C1[C@H](O)C[C@@H]1[C@@H]2[C@@H](O)C[C@@]2(C)[C@H]1CC[C@]2(O)C(=O)CO,"GFP response, % of DMSO",[1],98.9% (inactive)
C[C@]12CC[C@H]3[C@@H](CCC4=CC(=O)CC[C@@]43C)[C@@H]1CC[C@@H]2C(=O)CO,"GFP response, % of DMSO",[1],92.6% (inactive)
O=C(NC1CCCCC1)N1CCc2[nH]c3ccccc3c2C1,"GFP response, % of DMSO",[1],96% (inactive)
CCCCCCCC(=O)OCC(=O)[C@@]1(O)CC[C@H]2[C@@H]3CCC4=CC(=O)CC[C@]4(C)[C@H]3[C@@H](O)C[C@@]21C,"GFP response, % of DMSO",[1],101% (inactive)
CC(C)CC(=O)Nc1ccc2oc(-c3ccncc3)nc2c1,"GFP response, % of DMSO",[1],95.9% (inactive)
Nc1[nH]c(=O)ncc1F,"GFP response, % of DMSO",[1],78.5% (inactive)
CC(=O)c1ccc(CCCCCCCCCC(=O)O)s1,"GFP response, % of DMSO",[1],95.2% (inactive)
Cc1ccc2[nH]c3c(c2c1)CCNC3=O,"GFP response, % of DMSO",[1],95% (inactive)
CN/C(=C/[N+](=O)[O-])NCCSCc1ccc(CN(C)C)o1,"GFP response, % of DMSO",[1],99.3% (inactive)
O=c1cnn([C@@H]2O[C@H](CO)[C@@H](O)[C@H]2O)c(=O)[nH]1,"GFP response, % of DMSO",[1],89.9% (inactive)
CN1CCN2c3ccccc3Cc3ccccc3C2C1 (stereo not given),"GFP response, % of DMSO",[1],97.6% (inactive)
O=C(O)Cc1ccc(-c2ccccc2)cc1,"GFP response, % of DMSO",[1],100% (inactive)
CC(=O)[C@H]1CC[C@H]2[C@@H]3CCC4=CC(=O)CC[C@]4(C)[C@H]3CC[C@]12C,"GFP response, % of DMSO",[1],96% (inactive)
COc1ccc(-c2noc(-c3ccccc3-c3ccccc3)n2)cc1,"GFP response, % of DMSO",[1],101% (inactive)
CC(=O)Nc1ccccc1O,"GFP response, % of DMSO",[1],98.7% (inactive)
CCOC(=O)C(Cc1cc(C(C)=O)ccc1OC(C)C)C(=O)OCC,"GFP response, % of DMSO",[1],90.8% (inactive)
C[C@]12CCC(=O)C=C1CC[C@@H]1[C@@H]2[C@@H](O)C[C@@]2(C)[C@H]1CC[C@]2(O)C(=O)COC(=O)CCC(=O)O,"GFP response, % of DMSO",[1],98.9% (inactive) and 99.3% (inactive)
N=c1nc(N2CCCCC2)cc(N)n1O,"GFP response, % of DMSO",[1],98.9% (inactive)
COc1cc(/C=C/C(=O)CC(=O)/C=C/c2ccc(O)c(OC)c2)ccc1O,"GFP response, % of DMSO",[1],98.7% (inactive)
O=c1[nH]cc(F)c(=O)[nH]1,"GFP response, % of DMSO",[1],90% (inactive)
C1COC(NC(C2CC2)C2CC2)=N1,"GFP response, % of DMSO",[1],105% (inactive)
CC(=O)[C@@]1(O)CC[C@H]2[C@@H]3CCC4=CC(=O)CC[C@]4(C)[C@H]3[C@@H](O)C[C@@]21C,"GFP response, % of DMSO",[1],103% (inactive)
CC(=O)OCC(=O)[C@H]1CC[C@H]2[C@@H]3CCC4=CC(=O)CC[C@]4(C)[C@H]3CC[C@]12C,"GFP response, % of DMSO",[1],95.2% (inactive)
CC(=O)OCC(=O)[C@@]1(O)CC[C@H]2[C@@H]3CCC4=CC(=O)CC[C@]4(C)[C@H]3[C@@H](O)C[C@@]21C,"GFP response, % of DMSO",[1],97% (inactive)
C[C@]12CCC(=O)C=C1CC[C@@H]1[C@@H]2[C@@H](O)C[C@@]2(C)[C@H]1CC[C@]2(O)C(=O)CO,"GFP response, % of DMSO",[1],99.2% (inactive)
NS(=O)(=O)c1cc2c(cc1C(F)(F)F)NC(Cc1ccccc1)NS2(=O)=O (stereo not given),"GFP response, % of DMSO",[1],101% (inactive)
CC(=O)O[C@]1(C(C)=O)CC[C@H]2[C@@H]3C[C@H](C)C4=CC(=O)CC[C@]4(C)[C@H]3CC[C@@]21C,"GFP response, % of DMSO",[1],97.1% (inactive)
CC(=O)[C@H]1CC[C@H]2[C@@H]3CCC4=CC(=O)CC[C@]4(C)[C@H]3[C@H](O)C[C@]12C,"GFP response, % of DMSO",[1],100% (inactive)
CNCCC(Oc1ccc(C(F)(F)F)cc1)c1ccccc1 (stereo not given),"GFP response, % of DMSO",[1],97.4% (inactive)
C[C@]12C[C@H](O)[C@H]3[C@@H](CCC4=CC(=O)CC[C@@]43C)[C@@H]1CC[C@@H]2C(=O)CO,"GFP response, % of DMSO",[1],96.4% (inactive)
C#C[C@]1(O)CC[C@H]2[C@@H]3CCC4=CC(=O)CC[C@@H]4[C@H]3CC[C@@]21CC,"GFP response, % of DMSO",[1],95.7% (inactive)
CCCCN(CCCC)CCCOC(=O)c1ccc(N)cc1,"GFP response, % of DMSO",[1],94.5% (inactive)
CCOc1cc(C=O)ccc1OCCSc1ccc(C)cc1,"GFP response, % of DMSO",[1],94.9% (inactive)
c1ccc2c(c1)CCOC2CNCCCN1CCCCC1 (stereo not given),"GFP response, % of DMSO",[1],98.5% (inactive)
C[C@]12CC[C@@H]3c4ccc(O)cc4C(=O)C[C@H]3[C@@H]1CC[C@@H]2O,"GFP response, % of DMSO",[1],97.2% (inactive)
